Data from PubChem BioAssay (NCATS).
Records with an inconclusive call do not appear. The source made the active and inactive calls. Unless noted, how the calls were made is not given here.

Legend:
[1] = qHTS profiling for inhibitors of Plasmodium falciparum (3D7) proliferation (AID 743322);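 further: infected erythrocytes exposed to compound for 72 h before lysis; 100% = DMSO vehicle wells and 0% = 0.29 µM artemisinin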; conditions: P. falciparum 3D7 proliferation; at 28.7 µM (top of the series) unless noted
Procedure, shortened: (§1)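 Parasite DNA was quantified by SYBR Green I fluorescence (ex 485, em 535 nm) after overnight lysis in saponin/Triton buffer at room temperature. Cultures at 0.3% parasitemia and 2.5% hematocrit were first exposed to compound for 72 h at 37 C; signals were normalised to artemisinin (0.29 uM) and vehicle wells.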

[2] = qHTS profiling for inhibitors of Plasmodium falciparum (DD2) proliferation (AID 743323); conditions: lower = more inhibition; at 28.7 µM (top of the series) unless noted
Procedure, shortened: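 P. falciparum Dd2-infected erythrocytes (0.3% parasitemia, 2.5% hematocrit) exposed 72 h at 37 C, 5% CO2. Lysis with SYBR Green, overnight at room temperature, fluorescence 485/535 nm; normalized to 0.29 uM artemisinin and DMSO.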

[3] = qHTS profiling for inhibitors of Plasmodium falciparum (HB3) proliferation (AID 743324; active means well fitted curve in the direction sought with a large enough effect; an effect the other way counts as inactive or inconclusive;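 further: 100% = DMSO vehicle wells and 0% = artemisinin-treated control wells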); conditions: Plasmodium falciparum HB3 blood-stage proliferation; at 28.7 µM (top of the series) unless noted
Procedure, shortened: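 SYBR Green fluorescence (485 ex/535 em) of lysed cultures, incubated overnight at room temperature in the dark, quantifies parasite DNA. Infected erythrocytes at 0.3% parasitemia and 2.5% hematocrit were exposed 72 h; values normalized to DMSO and 0.29 uM artemisinin controls.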

[4] = qHTS profiling of the MIPE4 collection as inhibitors of Plasmodium falciparum (3D7) proliferation (AID 743344);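 further: scaled between DMSO vehicle wells and 0.29 µM artemisinin as full inhibition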; conditions: P. falciparum 3D7 in erythrocytes, SYBR Green DNA fluorescence, 72 h; at 28.5 µM (top of the series)
Procedure, shortened: as §1

[5] = qHTS profiling of the MIPE4 collection as inhibitors of Plasmodium falciparum (DD2) proliferation (Rep 2) (AID 743346); conditions: P. falciparum Dd2 in erythrocytes, SYBR Green DNA, 72 h; at 28.5 µM (top of the series)
Procedure, shortened: as §1

[6] = qHTS Assay for Identifying Gametocytocidal Compounds (AID 743244; active means well fitted curve in the direction sought with a large enough effect; an effect the other way counts as inactive or inconclusive; further: potency means the concentration at half of the fitted maximal effect); conditions: P. falciparum 3D7 stage III-V gametocytes, alamarBlue, 72 h; max response: stronger effect = lower value
Procedure, shortened: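 3D7 gametocytes, stages III–V, 20,000/well; cpd 72 h, 37 °C/5% CO2; + alamarBlue 24 h; fluor. Ex 525/Em 598.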

[7] = qHTS profiling of the MIPE4 collection as inhibitors of Plasmodium falciparum (DD2) proliferation (AID 743345); conditions: P. falciparum Dd2 in erythrocytes, SYBR Green DNA, 72 h; at 28.5 µM (top of the series) unless noted
Procedure, shortened: as §1

[8] = qHTS profiling of the MIPE4 collection as inhibitors of Plasmodium falciparum (HB3) proliferation (AID 743347);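 further: plate controls were DMSO vehicle wells for no effect and artemisinin wells for full effect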; conditions: P. falciparum HB3 in erythrocytes, SYBR Green DNA, 72 h; at 28.5 µM (top of the series)
Procedure, shortened: as §1

Structure (SMILES): Cc1c(C(=O)Nc2cccc(C(F)(F)F)c2)cc(-c2ccccc2)n1CCCN1CCOCC1
- remaining parasite growth % (stronger effect = lower value) [1]: 8.32%
- activity, percent of control [2]: 17.4%
- remaining proliferation (% of control), lower = more inhibition [3]: 9.01%
- parasite growth, % of DMSO control [4]: 19.9%
- parasite growth, % of control (lower = inhibition) [5]: 16.5%

Structure (SMILES): Clc1ccc(C(c2ccc(Cl)cc2)n2cc[n+](CC(OCc3ccc(Cl)cc3Cl)c3ccc(Cl)cc3Cl)c2)cc1 (stereo not drawn)
- Potency [6]: 1000 nM (active)

Structure (SMILES): CCCCN1CCC(CNC(=O)c2c3n(c4ccccc24)CCCO3)CC1
- remaining parasite growth % (stronger effect = lower value) [1]: 91.7%
- activity, percent of control [2]: 54.7%
- remaining proliferation (% of control), lower = more inhibition [3]: 74.4%
- parasite growth remaining, % of DMSO control (lower = more inhibition) [7]: 56.2%
- parasite growth, % of control (lower = inhibition) [5]: 38.7%

Structure (SMILES): C=CCON=C(C[C@H]1O[C@@H]2O[C@]3(C)CC[C@@H]4[C@H](C)CC[C@@H]([C@H]1C)[C@@]24OO3)[C@H]1O[C@@H]2O[C@]3(C)CC[C@H]4[C@H](C)CC[C@@H]([C@@H]1C)[C@@]24OO3
- remaining parasite growth % (stronger effect = lower value) [1]: -1.46%
- activity, percent of control [2]: 0.0103%
- remaining proliferation (% of control), lower = more inhibition [3]: 0.0213%
- parasite growth, % of DMSO control [4]: 21.6%
- parasite growth remaining, % of DMSO control (lower = more inhibition) [7]: 7.38%
- parasite growth, % of control (lower = inhibition) [5]: 16.3%

Structure (SMILES): CC1CC(C)C(=O)C(C(O)CC2CC(=O)NC(=O)C2)C1 (stereo not drawn)
- Potency [6]: 1520 nM (active)
- remaining parasite growth % (stronger effect = lower value) [1]: 0.131% [at 57.5 µM]
- activity, percent of control [2]: 0.244% [at 57.5 µM]
- remaining proliferation (% of control), lower = more inhibition [3]: -0.376% [at 57.5 µM]

Structure (SMILES): C=C[C@@H]1CN2CCC1C[C@H]2[C@H](O)c1ccnc2ccccc12 (stereo partly drawn)
- parasite growth, % of DMSO control [4]: 26.8%
- parasite growth remaining, % of DMSO control (lower = more inhibition) [7]: 10.8%
- parasite growth, % of control (lower = inhibition) [5]: 46.5%

Structure (SMILES): CC[C@@H](C(=O)O)C1CC[C@H](C)C([C@@H](C)[C@H](O)[C@H](C)C(=O)[C@H](CC)C2O[C@]3(C=C[C@@H](O)[C@]4(CC[C@@](C)(C5CC[C@](O)(CC)[C@H](C)O5)O4)O3)[C@H](C)C[C@@H]2C)O1 (stereo partly drawn)
- Potency [6]: 52.6 nM (active)

Structure (SMILES): c1ccc2c(CN3CCNCC3)cccc2c1
- parasite growth, % of DMSO control [4]: 85.3%
- parasite growth remaining, % of DMSO control (lower = more inhibition) [7]: 53.1%
- parasite growth, % of control (lower = inhibition) [5]: 43.2%

Structure (SMILES): CCC(=O)OC1CCC2C3CCC4=CC(=O)CC[C@@]4(C)C3CC[C@]12C (stereo partly drawn)
- parasite growth, % of DMSO control [4]: 89.9%
- parasite growth remaining, % of DMSO control (lower = more inhibition) [7]: 96.4%
- parasite growth, % of control (lower = inhibition) [5]: 125%

Structure (SMILES): CC=C(C)C(=O)O[C@H]1C(C)=C2[C@@H]3OC(=O)[C@@](C)(O)[C@@]3(O)[C@@H](OC(=O)CCC)C[C@](C)(OC(C)=O)[C@@H]2[C@@H]1OC(=O)CCCCCCC
- parasite growth, % of DMSO control [4]: 15.2%
- parasite growth remaining, % of DMSO control (lower = more inhibition) [7]: 8.2%
- parasite growth, % of control (lower = inhibition) [5]: 16.2%
- growth, % of control [8]: 8.71%

Structure (SMILES): CCCC[N+]1(C)[C@H]2CC(OC(=O)[C@H](CO)c3ccccc3)C[C@H]1[C@H]1O[C@H]12 (stereo partly drawn)
- parasite growth, % of DMSO control [4]: 98.9%
- parasite growth remaining, % of DMSO control (lower = more inhibition) [7]: 100%
- parasite growth, % of control (lower = inhibition) [5]: 86.4%

Structure (SMILES): Cc1c(N)nc([C@H](CC(N)=O)NC[C@@H](N)C(N)=O)nc1C(=O)N[C@H](C(=O)N[C@@H](C)[C@H](O)[C@@H](C)C(=O)N[C@@H](C(=O)NCCc1nc(-c2nc(C(=O)NCCC[S+](C)C)cs2)cs1)[C@@H](C)O)C(O[C@H]1O[C@H](CO)[C@H](O)[C@@H](O)[C@@H]1O[C@H]1O[C@H](CO)[C@@H](O)[C@H](OC(N)=O)[C@H]1O)c1cnc[nH]1 (stereo partly drawn)
- parasite growth, % of DMSO control [4]: 11%
- parasite growth remaining, % of DMSO control (lower = more inhibition) [7]: 9.76%
- parasite growth, % of control (lower = inhibition) [5]: 15.5%

Structure (SMILES): CCN(CC)C(=O)c1ccc(C2=CC3(CCNCC3)Oc3cccc(O)c32)cc1
- parasite growth, % of DMSO control [4]: 21.1%
- parasite growth remaining, % of DMSO control (lower = more inhibition) [7]: 42.1%
- parasite growth, % of control (lower = inhibition) [5]: 14.4%
- growth, % of control [8]: 38.8%

Structure (SMILES): CC(=O)N(C)c1cccc(-c2ccnc3c(C(=O)c4cccs4)cnn23)c1
- parasite growth, % of DMSO control [4]: 44.9%
- parasite growth remaining, % of DMSO control (lower = more inhibition) [7]: 66.2%
- parasite growth, % of control (lower = inhibition) [5]: 51.9%
- growth, % of control [8]: 50.4%

Structure (SMILES): CC[C@H]1C=CC=CC[C@@H](C)[C@H](O)[C@@](C)(O)C(=O)[C@@H](C)[C@H](O)[C@@H](C)C(=O)[C@@H](C)[C@H](O)[C@@H](C)C=CC(=O)O[C@@H]2[C@@H](C)[C@H](CC1)O[C@]1(CC[C@H](C)[C@H](C[C@@H](C)O)O1)[C@H]2C
- parasite growth, % of DMSO control [4]: 16.9%
- parasite growth remaining, % of DMSO control (lower = more inhibition) [7]: 6.38%
- parasite growth, % of control (lower = inhibition) [5]: 20.2%
- growth, % of control [8]: 8.5%

Structure (SMILES): CSCC[C@@H](NC(=O)[C@@H](Cc1ccccc1)NC(=O)CNC(=O)CNC(=O)[C@@H](N)Cc1ccc(O)cc1)C(=O)O
- parasite growth, % of DMSO control [4]: 92.2%
- parasite growth remaining, % of DMSO control (lower = more inhibition) [7]: 49.8%
- parasite growth, % of control (lower = inhibition) [5]: 89.9%
- growth, % of control [8]: 99.5%

Structure (SMILES): CC[C@@H]1[C@@H](C)O[C@@](O)([C@@H](C)[C@H](O)[C@H](C)[C@H]2OC(=O)C=CC=C[C@@H](C)[C@@H]([C@@H](C)[C@@H](O)[C@H](C)[C@@]3(O)C[C@H](O[C@H]4C[C@H](O)[C@H](O)[C@H](C)O4)[C@H](CC)[C@@H](C)O3)OC(=O)C=CC=C[C@@H]2C)C[C@H]1O[C@H]1C[C@H](O)[C@H](O)[C@H](C)O1
- parasite growth, % of DMSO control [4]: 49.6%
- parasite growth remaining, % of DMSO control (lower = more inhibition) [7]: 6.07%
- parasite growth, % of control (lower = inhibition) [5]: 25.8%

Structure (SMILES): CCCN1CCO[C@@H]2c3cc(O)ccc3OC[C@@H]21
- parasite growth, % of DMSO control [4]: 98.1%
- parasite growth remaining, % of DMSO control (lower = more inhibition) [7]: 99.7%
- parasite growth, % of control (lower = inhibition) [5]: 91%
- growth, % of control [8]: 77.3%

Structure (SMILES): CC1(N2CCC(n3c([C@@H]4CCCNC4)nc4ccccc43)CC2)CCCCCCC1
- parasite growth, % of DMSO control [4]: 5.01%
- parasite growth remaining, % of DMSO control (lower = more inhibition) [7]: 11.2%
- parasite growth, % of control (lower = inhibition) [5]: 19.4%
- growth, % of control [8]: 6.13%

Structure (SMILES): Cc1[nH]nc2ccc(-c3cncc(OC[C@@H](N)Cc4c[nH]c5ccccc45)c3)cc12
- parasite growth, % of DMSO control [4]: 18.3%
- parasite growth remaining, % of DMSO control (lower = more inhibition) [7]: 47.9%
- parasite growth, % of control (lower = inhibition) [5]: 20.1%
- growth, % of control [8]: 8.77%

Structure (SMILES): C[C@]12CC[C@H]3[C@@H](CCC4=CC(=O)CC[C@@]43C)[C@H]1CC[C@H]2OC(=O)CCC1CCCC1
- parasite growth, % of DMSO control [4]: 7.86%
- parasite growth remaining, % of DMSO control (lower = more inhibition) [7]: 15.6%
- parasite growth, % of control (lower = inhibition) [5]: 18.3%
- growth, % of control [8]: 6.49%

Structure (SMILES): CC(C)(C)c1cc(C=C(C#N)C#N)cc(Br)c1O
- parasite growth, % of DMSO control [4]: 34.5%
- parasite growth remaining, % of DMSO control (lower = more inhibition) [7]: 93.3%
- parasite growth, % of control (lower = inhibition) [5]: 37.3%
- growth, % of control [8]: 34.7%

Structure (SMILES): CC(O)=C(C#N)C(=O)Nc1cc(Br)ccc1Br
- parasite growth, % of DMSO control [4]: 80.7%
- parasite growth remaining, % of DMSO control (lower = more inhibition) [7]: 97%
- parasite growth, % of control (lower = inhibition) [5]: 78.2%
- growth, % of control [8]: 93.7%

Structure (SMILES): O=C(N[C@@H](COc1ccc2[nH]c(=O)[nH]c2c1)c1ccccc1)c1cccn(Cc2ccc(F)c(F)c2)c1=O
- parasite growth, % of DMSO control [4]: 50.5%
- parasite growth remaining, % of DMSO control (lower = more inhibition) [7]: 85.6%
- parasite growth, % of control (lower = inhibition) [5]: 75.9%

Structure (SMILES): C#CC1(O)CCC2C3CCC4=CC(=O)CCC4(C)C3CCC21C (stereo not drawn)
- parasite growth, % of DMSO control [4]: 78.6%
- parasite growth remaining, % of DMSO control (lower = more inhibition) [7]: 106%
- parasite growth, % of control (lower = inhibition) [5]: 88%
- growth, % of control [8]: 89%

Structure (SMILES): O=c1[nH]c2ccccc2n1C1CCN(Cc2ccc(-c3[nH]c4cc5ncnc5cc4nc3-c3ccccc3)cc2)CC1
- parasite growth, % of DMSO control [4]: 4.63%
- parasite growth remaining, % of DMSO control (lower = more inhibition) [7]: 6.7%
- parasite growth, % of control (lower = inhibition) [5]: 14.2%
- growth, % of control [8]: 4.58%

Structure (SMILES): C[C@](O)(COc1ccc(C#N)cc1)C(=O)Nc1ccc(C#N)c(C(F)(F)F)c1
- parasite growth, % of DMSO control [4]: 6.31%
- parasite growth remaining, % of DMSO control (lower = more inhibition) [7]: 92.3%
- parasite growth, % of control (lower = inhibition) [5]: 20.8%
